Here are results for 28 molecules from ChEMBL document CHEMBL1157539, “Thousands of chemical starting points for antimalarial lead identification” (Nature, 2010).

Holding throughout (type): functional
Assay [1] deals with Plasmodium falciparum. Put plainly: GSK_TCMDC: Inhibition of Plasmodium falciparum 3D7 in whole red blood cells, using parasite LDH activity as an index of growth. Test compounds present at 2uM.
The test system of assay [2] is Plasmodium falciparum. The assay is described as follows: GSK_TCMDC: Inhibition of Plasmodium falciparum Dd2 in whole red blood cells, using parasite LDH activity as an index of growth. Test compounds present at 2uM.
A further assay has as its system HepG2. Put plainly: GSK_TCMDC: Percent inhibition of human HepG2 cell line. Test compounds present at 10uM.

Turning to `O=C(Nc1ccc(CN2CCOCC2)cc1)c1ccc(-c2ccc(Cl)cc2)o1`, the Inhibition with Plasmodium falciparum [1] is listed as 98%; with Plasmodium falciparum [2] it was 11%; in the assay on HepG2, 22%.
The like results for `O=C(Nc1ccc(C(F)(F)F)cc1)c1cccc(S(=O)(=O)NCC2CCCN(CC3CCCCC3)C2)c1.O=C(O)C(F)(F)F` (centres undefined) were, in that order, 97%, 4% and 27%.
The like results for `Cc1ccc(CNC(=O)[C@H](Cc2ccccc2)Nc2cc(C)nc(NCc3ccccc3C)n2)cc1.O=C(O)C(F)(F)F` were, in that order, 97%, 50% and 23%.
As to `Cc1[nH]c(C)c([N+](=O)[O-])c(=O)c1-c1ccc(Oc2ccccc2)cc1`, the Inhibition in the assay on Plasmodium falciparum [1] came to 98%; in the assay with Plasmodium falciparum [2], 97%; with HepG2, 11%.
On to `CCCCOc1cc(CNCCCCCCNCc2cc(OCCCC)cc3ccccc23)c2ccccc2c1.CS(=O)(=O)O`, for which the values for the Inhibition in the assay with Plasmodium falciparum [1], in the assay with Plasmodium falciparum [2] and in the assay with HepG2 were 100%, 92% and 99%, respectively.
Regarding `Cc1ccc(C(=O)Nc2ccc(C)c(OC3CCN(Cc4ccco4)C3)c2)cc1.O=C(O)C(F)(F)F` (centres undefined), the results for the Inhibition in the assay on Plasmodium falciparum [1], in the assay on Plasmodium falciparum [2] and with HepG2 were 90%, 49% and 10%, respectively.
For `CC(C#N)Cc1ccc(-c2cnc(N)c3cc(-c4ccnc(N)n4)ccc23)cc1` (centres undefined), in that order: 96%, 62% and 56%.
The like results for `C[C@H](Cc1ccc(OCCNC[C@H](O)c2cccc(Cl)c2)cc1)NC[C@H](O)c1ccc(Cl)c(Cl)c1.O` were, in that order, 83%, 64% and 69%.
For `O=C(Nc1cccc(C(F)(F)F)c1)c1cccc2nc(C(F)(F)F)[nH]c12`, in that order: 100%, 98% and 81%.
Regarding `COc1ccc(O)c(C(=O)c2cc(C(=O)NCCc3ccccc3)c(=O)n(CCc3ccccc3)c2)c1`, the Inhibition came to 97% with Plasmodium falciparum [1], 18% in the assay on Plasmodium falciparum [2] and 11% in the assay with HepG2.
For `Fc1cccc(Cn2ncc3cc(Nc4ncnc5sc(C#Cc6ncc[nH]6)cc45)ccc32)c1`, in that order: 100%, 30% and 31%.
For `O=C(O)C(F)(F)F.O=C1CCCN1CCCNCc1ccc(-c2ccc(-c3nc4cc(F)ccc4[nH]3)cc2)cc1`, in that order: 100%, 99% and 16%.
For `CC(Nc1ccc2c(c1)CCC2)C(=O)Nc1cc(C(F)(F)F)ccc1N1CCOCC1` (centres undefined), in that order: 100%, 100% and 0%.
For `Cc1noc(C)c1-c1cccc(CNCc2ccc(-c3ccc(-c4nc5cc(C(F)(F)F)ccc5[nH]4)s3)cc2)c1.O=C(O)C(F)(F)F`, the Inhibition in the assay on Plasmodium falciparum [1] worked out at 100%; with Plasmodium falciparum [2], 99%; in the assay with HepG2, 54%.
The like results for `O=C(/C=C/c1ccc(Cl)c(Cl)c1)NCCC(CN1CCC(c2c[nH]c3ccccc23)CC1)c1ccccc1` (centres undefined) were, in that order, 100%, 42% and 84%.
For `O=C(Nc1cccc(-c2cccc(CN3CCCC3)c2)c1)c1cccc(Cl)c1.O=C(O)C(F)(F)F`, in that order: 89%, 30% and 44%.
The like results for `CCCCNCc1ccc(-c2nc(CN(Cc3ccc(Cl)c(Cl)c3)C(=O)CN(C)C)cs2)cc1.O=C(O)C(F)(F)F` were, in that order, 100%, 51% and 36%.
For `CCCCCCCCNCc1c(O)ccc2ccccc12.Cl`, the results for the Inhibition in the assay with Plasmodium falciparum [1], with Plasmodium falciparum [2] and with HepG2 were 99%, 94% and 0%, respectively.
The like results for `CC(C)(C)c1cc(C(=O)N2CCN(c3ncnc4ccsc34)CC2)n(Cc2ccccc2)n1` were, in that order, 95%, 83% and 2%.
For `Cc1cc(NC(=O)c2sc3ccccc3c2O)no1`, in that order: 96%, 25% and 6%.
The like results for `CCCc1cn2c3c(cc(C(=O)N[C@@H](Cc4ccccc4)[C@H](O)CNC4CCCCC4)cc13)N(CC)S(=O)(=O)CC2.O=CO` were, in that order, 98%, 98% and 2%.
With `COc1cc(Cc2cnc(N)nc2N)cc(OCCCN2C(=O)c3ccccc3C2=O)c1OC`, the figures for the Inhibition with Plasmodium falciparum [1], with Plasmodium falciparum [2] and in the assay with HepG2 were 96%, 0% and 0%, respectively.
With `NC1=NC(Cc2ccccc2)(c2ccncc2)C(=O)N1CCCc1ccccc1` (centres undefined), the values for the Inhibition in the assay on Plasmodium falciparum [1], with Plasmodium falciparum [2] and with HepG2 were 86%, 1% and 1%, respectively.
With `Br.Cc1cc(C)c(CON2C(=N)N=C(N)NC2(C)C)cc1C`, the Inhibition with Plasmodium falciparum [1] is recorded as 92%; in the assay with Plasmodium falciparum [2] it was 93%; in the assay with HepG2, 65%.
For `CCC(CC)CN1C(=O)C(c2ccccc2)(c2ccccc2)N=C1N.O=CO`, in that order: 97%, 81% and 14%.
For `Cc1nc(-c2nc(N3CCC(O)CC3)ncc2-c2ccsc2)sc1C`, in that order: 83%, 35% and 6%.
With `COc1ccc2nccc([C@@H](O)CN3CCC(NCc4nc5ccc(F)cc5[nH]4)CC3)c2c1.O=C(O)C(=O)O`, the Inhibition with Plasmodium falciparum [1] is reported as 100%; in the assay with Plasmodium falciparum [2], 4%; in the assay with HepG2, 20%.
The like results for `Cc1noc(C)c1-c1ccc2c(Nc3ccc(C(F)(F)F)cc3)c(C(N)=O)cnc2c1.Cl` were, in that order, 100%, 95% and 1%.

As a reminder, the Inhibition is the drop in the measured response relative to a control, in per cent. A higher Inhibition goes with strong suppression.
